# Measurements reported in article PMC7862700, “An all-to-all approach to the identification of sequence-specific readers for epigenetic DNA modifications on cytosine”.
# What was measured:
# Test in all cases: DAPPL (digital affinity profiling via proximity ligation, sequencing); 10 mM Tris-HCl pH 7.5, 50 mM NaCl, 1 mM DTT, 4% glycerol, room temperature, 30 min; GST-TFs on glutathione beads, 16-mer random dsDNA library, 0.1% formaldehyde crosslink after washing; high values mean tight binding
# Conditions in all cases: protein: recombinant; tags: N-terminal GST; dsDNA, one strand shown
# [1] = target: T1, ERF (Homo sapiens, UniProt P50548 1-548)
# T1 sequence: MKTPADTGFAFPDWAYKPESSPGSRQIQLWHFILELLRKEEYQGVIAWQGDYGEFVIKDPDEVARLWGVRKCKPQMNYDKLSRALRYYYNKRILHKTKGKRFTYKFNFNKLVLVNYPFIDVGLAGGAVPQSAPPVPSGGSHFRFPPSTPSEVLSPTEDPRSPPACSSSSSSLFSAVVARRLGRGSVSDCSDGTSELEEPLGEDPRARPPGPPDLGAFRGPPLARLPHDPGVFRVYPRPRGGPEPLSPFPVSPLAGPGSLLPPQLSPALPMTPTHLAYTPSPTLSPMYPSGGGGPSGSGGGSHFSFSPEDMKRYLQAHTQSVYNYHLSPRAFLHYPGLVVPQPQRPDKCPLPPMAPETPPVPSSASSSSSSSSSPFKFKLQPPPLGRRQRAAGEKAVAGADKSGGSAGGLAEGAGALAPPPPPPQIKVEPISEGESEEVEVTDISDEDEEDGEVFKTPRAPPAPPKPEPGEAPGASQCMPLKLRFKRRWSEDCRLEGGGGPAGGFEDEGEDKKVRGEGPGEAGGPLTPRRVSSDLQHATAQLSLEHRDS
# Outline: (§1)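 Pools were built from human transcription factors expressed in yeast as GST fusions, captured on glutathione beads and DNA-barcoded, along with a tag-only sample. Incubation with 200 nmole of a 16-mer random double-stranded DNA library lasted 30 min at room temperature in Tris/NaCl/DTT/glycerol buffer, and was followed by washing, 0.1% formaldehyde crosslinking, proximity ligation, PCR amplification and Illumina NextSeq500 sequencing. Binding signal is the quotient of each hexamer's read frequency for a factor and its frequency for the tag-only sample.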
# [2] = target: T2, ETS2 (Homo sapiens, UniProt P15036 1-469)
# T2 sequence: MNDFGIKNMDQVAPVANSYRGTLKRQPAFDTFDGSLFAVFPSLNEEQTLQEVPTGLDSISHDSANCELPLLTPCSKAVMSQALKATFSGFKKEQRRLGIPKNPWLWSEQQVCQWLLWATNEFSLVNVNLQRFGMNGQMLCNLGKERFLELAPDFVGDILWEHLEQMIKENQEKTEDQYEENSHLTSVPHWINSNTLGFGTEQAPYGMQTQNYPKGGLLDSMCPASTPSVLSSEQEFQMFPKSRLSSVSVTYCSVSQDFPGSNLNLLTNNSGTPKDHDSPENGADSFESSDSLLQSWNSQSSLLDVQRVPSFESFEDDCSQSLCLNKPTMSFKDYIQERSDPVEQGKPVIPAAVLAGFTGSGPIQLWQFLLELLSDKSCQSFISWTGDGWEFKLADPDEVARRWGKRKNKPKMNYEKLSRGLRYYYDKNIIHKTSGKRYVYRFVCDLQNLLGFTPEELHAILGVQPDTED
# Outline: as §1
# [3] = target: T3, SPDEF (Homo sapiens, UniProt O95238 1-335)
# T3 sequence: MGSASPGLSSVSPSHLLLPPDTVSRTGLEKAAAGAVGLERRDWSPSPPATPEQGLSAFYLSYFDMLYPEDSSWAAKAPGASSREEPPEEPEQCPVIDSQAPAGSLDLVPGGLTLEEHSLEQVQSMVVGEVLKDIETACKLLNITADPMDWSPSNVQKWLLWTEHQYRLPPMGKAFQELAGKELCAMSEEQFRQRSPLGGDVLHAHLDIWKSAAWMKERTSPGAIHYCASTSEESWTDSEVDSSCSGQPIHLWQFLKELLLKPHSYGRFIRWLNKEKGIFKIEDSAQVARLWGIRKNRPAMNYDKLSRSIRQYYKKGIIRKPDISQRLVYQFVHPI
# Outline: as §1
# [4] = target: T4, ETV7 (Homo sapiens, UniProt Q9Y603 1-341)
# T4 sequence: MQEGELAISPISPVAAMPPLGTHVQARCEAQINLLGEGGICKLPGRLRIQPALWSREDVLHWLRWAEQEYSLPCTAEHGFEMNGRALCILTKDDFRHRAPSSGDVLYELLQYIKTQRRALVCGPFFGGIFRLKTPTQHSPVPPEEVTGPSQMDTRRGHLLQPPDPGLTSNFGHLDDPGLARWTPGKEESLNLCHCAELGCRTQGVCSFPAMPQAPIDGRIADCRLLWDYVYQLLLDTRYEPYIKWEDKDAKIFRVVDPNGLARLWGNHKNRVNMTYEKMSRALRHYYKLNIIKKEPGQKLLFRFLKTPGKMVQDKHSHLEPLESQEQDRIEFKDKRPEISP
# Outline: as §1
# [5] = target: T5, ELF5 (Homo sapiens, UniProt Q9UKW6-2 1-255)
# T5 sequence: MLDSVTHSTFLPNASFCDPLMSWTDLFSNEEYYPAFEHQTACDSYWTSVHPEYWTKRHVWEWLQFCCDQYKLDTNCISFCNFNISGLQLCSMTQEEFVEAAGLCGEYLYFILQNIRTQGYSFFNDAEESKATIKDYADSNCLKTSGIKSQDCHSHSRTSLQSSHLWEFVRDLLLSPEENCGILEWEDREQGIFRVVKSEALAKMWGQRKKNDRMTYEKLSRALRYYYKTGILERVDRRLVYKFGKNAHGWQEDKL
# Outline: as §1
# [6] = target: T6, ETV3 (Homo sapiens, UniProt P41162-2 1-143)
# T6 sequence: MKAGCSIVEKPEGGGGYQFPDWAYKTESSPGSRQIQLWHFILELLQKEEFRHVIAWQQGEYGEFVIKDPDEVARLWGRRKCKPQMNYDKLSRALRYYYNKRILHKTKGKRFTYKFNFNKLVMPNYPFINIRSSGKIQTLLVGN
# Outline: as §1
# [7] = target: ETV6 (Homo sapiens, UniProt P41212 1-452)
# Outline: as §1
# [8] = target: T7, ETV3L (Homo sapiens, UniProt Q6ZN32 1-361)
# T7 sequence: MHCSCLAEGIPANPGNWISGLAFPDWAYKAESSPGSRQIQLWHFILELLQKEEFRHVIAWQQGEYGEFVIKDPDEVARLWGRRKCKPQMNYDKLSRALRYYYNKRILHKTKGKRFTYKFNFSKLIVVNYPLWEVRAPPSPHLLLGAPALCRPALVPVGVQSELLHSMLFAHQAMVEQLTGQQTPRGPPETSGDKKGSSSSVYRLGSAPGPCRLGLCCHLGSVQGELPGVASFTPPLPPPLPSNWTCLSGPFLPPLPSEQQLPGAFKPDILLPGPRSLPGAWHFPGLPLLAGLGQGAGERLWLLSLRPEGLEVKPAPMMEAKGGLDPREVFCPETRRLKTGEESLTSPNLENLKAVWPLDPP
# Outline: as §1
# Sequence of ETV6 (P41212 whole entry): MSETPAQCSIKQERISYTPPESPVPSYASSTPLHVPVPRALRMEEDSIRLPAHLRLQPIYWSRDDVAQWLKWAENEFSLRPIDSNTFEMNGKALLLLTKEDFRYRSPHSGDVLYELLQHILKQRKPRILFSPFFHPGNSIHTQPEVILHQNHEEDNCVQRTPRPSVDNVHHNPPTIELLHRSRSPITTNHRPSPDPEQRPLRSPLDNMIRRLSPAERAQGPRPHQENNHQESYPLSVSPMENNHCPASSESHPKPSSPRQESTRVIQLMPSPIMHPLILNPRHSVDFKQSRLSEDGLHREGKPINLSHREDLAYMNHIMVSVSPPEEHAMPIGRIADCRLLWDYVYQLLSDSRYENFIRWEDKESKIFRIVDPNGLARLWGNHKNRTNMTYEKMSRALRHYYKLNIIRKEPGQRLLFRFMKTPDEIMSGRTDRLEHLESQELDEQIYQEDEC
Sequence,binding signal [1],binding signal [2],binding signal [3],binding signal [4],binding signal [5],binding signal [6],binding signal [7],binding signal [8]
AAACGA,"1.17 fold enrichment (6-mer frequency, TF over GST control)","1.15 fold enrichment (6-mer frequency, TF over GST control)","1.03 fold enrichment (6-mer frequency, TF over GST control)","1.05 fold enrichment (6-mer frequency, TF over GST control)","1.09 fold enrichment (6-mer frequency, TF over GST control)","1.07 fold enrichment (6-mer frequency, TF over GST control)","1.12 fold enrichment (6-mer frequency, TF over GST control)",–
CTATGA,"1.12 fold enrichment (6-mer frequency, TF over GST control)","1.15 fold enrichment (6-mer frequency, TF over GST control)","1.07 fold enrichment (6-mer frequency, TF over GST control)","1.08 fold enrichment (6-mer frequency, TF over GST control)","1 fold enrichment (6-mer frequency, TF over GST control)",–,–,–
CGAAAT,"1.03 fold enrichment (6-mer frequency, TF over GST control)",–,"1.04 fold enrichment (6-mer frequency, TF over GST control)","1.11 fold enrichment (6-mer frequency, TF over GST control)",–,"1.03 fold enrichment (6-mer frequency, TF over GST control)",–,–
GGTTTA,"1.11 fold enrichment (6-mer frequency, TF over GST control)","1.02 fold enrichment (6-mer frequency, TF over GST control)","1.1 fold enrichment (6-mer frequency, TF over GST control)","1.15 fold enrichment (6-mer frequency, TF over GST control)","1.08 fold enrichment (6-mer frequency, TF over GST control)","1.1 fold enrichment (6-mer frequency, TF over GST control)","1.07 fold enrichment (6-mer frequency, TF over GST control)",–
ATGTAG,"1.14 fold enrichment (6-mer frequency, TF over GST control)","1.08 fold enrichment (6-mer frequency, TF over GST control)","1.09 fold enrichment (6-mer frequency, TF over GST control)",–,"1.04 fold enrichment (6-mer frequency, TF over GST control)","1.08 fold enrichment (6-mer frequency, TF over GST control)","1.02 fold enrichment (6-mer frequency, TF over GST control)",–
GGTTCA,"1.01 fold enrichment (6-mer frequency, TF over GST control)","1.11 fold enrichment (6-mer frequency, TF over GST control)","1.13 fold enrichment (6-mer frequency, TF over GST control)",–,"1.02 fold enrichment (6-mer frequency, TF over GST control)","1.09 fold enrichment (6-mer frequency, TF over GST control)","1.09 fold enrichment (6-mer frequency, TF over GST control)",–
AAGGTT,"1.01 fold enrichment (6-mer frequency, TF over GST control)","1.08 fold enrichment (6-mer frequency, TF over GST control)","1.02 fold enrichment (6-mer frequency, TF over GST control)","1.15 fold enrichment (6-mer frequency, TF over GST control)","1.1 fold enrichment (6-mer frequency, TF over GST control)","1.07 fold enrichment (6-mer frequency, TF over GST control)","1 fold enrichment (6-mer frequency, TF over GST control)",–
CGACGT,"1.17 fold enrichment (6-mer frequency, TF over GST control)","1.05 fold enrichment (6-mer frequency, TF over GST control)","1.02 fold enrichment (6-mer frequency, TF over GST control)","1.2 fold enrichment (6-mer frequency, TF over GST control)","1.11 fold enrichment (6-mer frequency, TF over GST control)","1.09 fold enrichment (6-mer frequency, TF over GST control)","1.08 fold enrichment (6-mer frequency, TF over GST control)",–
GAATTA,"1.06 fold enrichment (6-mer frequency, TF over GST control)","1.05 fold enrichment (6-mer frequency, TF over GST control)","1.01 fold enrichment (6-mer frequency, TF over GST control)","1.06 fold enrichment (6-mer frequency, TF over GST control)","1.03 fold enrichment (6-mer frequency, TF over GST control)","1.1 fold enrichment (6-mer frequency, TF over GST control)","1.08 fold enrichment (6-mer frequency, TF over GST control)",–
GTTAAA,"1.09 fold enrichment (6-mer frequency, TF over GST control)",–,–,–,–,"1.04 fold enrichment (6-mer frequency, TF over GST control)","1.08 fold enrichment (6-mer frequency, TF over GST control)","1.04 fold enrichment (6-mer frequency, TF over GST control)"
TGCTGT,"1.08 fold enrichment (6-mer frequency, TF over GST control)","1.15 fold enrichment (6-mer frequency, TF over GST control)",–,"1.13 fold enrichment (6-mer frequency, TF over GST control)",–,–,"1.03 fold enrichment (6-mer frequency, TF over GST control)",–
CGCCAA,"1.07 fold enrichment (6-mer frequency, TF over GST control)","1.04 fold enrichment (6-mer frequency, TF over GST control)",–,"1.01 fold enrichment (6-mer frequency, TF over GST control)",–,"1.04 fold enrichment (6-mer frequency, TF over GST control)","1.03 fold enrichment (6-mer frequency, TF over GST control)",–
GGCTTG,"1.01 fold enrichment (6-mer frequency, TF over GST control)","1.06 fold enrichment (6-mer frequency, TF over GST control)",–,"1.14 fold enrichment (6-mer frequency, TF over GST control)",–,–,–,–
GTTCGA,"1.23 fold enrichment (6-mer frequency, TF over GST control)","1.12 fold enrichment (6-mer frequency, TF over GST control)","1.01 fold enrichment (6-mer frequency, TF over GST control)","1.13 fold enrichment (6-mer frequency, TF over GST control)",–,"1.06 fold enrichment (6-mer frequency, TF over GST control)","1.02 fold enrichment (6-mer frequency, TF over GST control)",–
GCAATA,"1.03 fold enrichment (6-mer frequency, TF over GST control)","1.04 fold enrichment (6-mer frequency, TF over GST control)","1.04 fold enrichment (6-mer frequency, TF over GST control)","1.08 fold enrichment (6-mer frequency, TF over GST control)",–,"1.04 fold enrichment (6-mer frequency, TF over GST control)","1.03 fold enrichment (6-mer frequency, TF over GST control)",–
CTGTAA,"1.2 fold enrichment (6-mer frequency, TF over GST control)","1.09 fold enrichment (6-mer frequency, TF over GST control)",–,–,"1.03 fold enrichment (6-mer frequency, TF over GST control)","1.12 fold enrichment (6-mer frequency, TF over GST control)","1.03 fold enrichment (6-mer frequency, TF over GST control)",–
TTTGAG,"1.13 fold enrichment (6-mer frequency, TF over GST control)","1.08 fold enrichment (6-mer frequency, TF over GST control)","1.04 fold enrichment (6-mer frequency, TF over GST control)","1.1 fold enrichment (6-mer frequency, TF over GST control)","1.03 fold enrichment (6-mer frequency, TF over GST control)","1.22 fold enrichment (6-mer frequency, TF over GST control)","1.02 fold enrichment (6-mer frequency, TF over GST control)",–
